Data on 14 compounds can be found in PubChem BioAssay (NCATS).

The test system of one test is ICS. Put plainly: qHTS profiling for inhibitors of Plasmodium falciparum proliferation (AID 504749).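 Further: 0% = DMSO vehicle and full inhibition = artemisinin control.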 As to conditions: P. falciparum in erythrocytes, SYBR Green DNA, 72 h; series mostly up to 28.7 µM. In outline:
(§1)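 P. falciparum-infected erythrocytes (0.3% parasitemia, 2.5% hematocrit) incubated with compound 72 h at 37 C, 5% CO2. Parasite DNA detected by SYBR Green after lysis, overnight at room temperature; normalised to 0.29 uM artemisinin and DMSO.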
On the technique in general: qHTS replaces the single test concentration by a dilution series.

The next test concerns JCK. The description is as above. As to conditions: P. falciparum in erythrocytes, SYBR Green DNA, 72 h; series mostly up to 28.7 µM. Put shortly:
as §1

In another test the test system is N140. The description is as above. To be noted: P. falciparum in erythrocytes, SYBR Green DNA, 72 h; series mostly up to 28.7 µM. Put shortly:
as §1

The next test concerns P93_24. Described as above. As to conditions: P. falciparum in erythrocytes, SYBR Green DNA, 72 h; series mostly up to 28.7 µM. In outline: as §1
The test system of a further test is P94_40. Described as above. As to conditions: P. falciparum in erythrocytes, SYBR Green DNA, 72 h; series mostly up to 28.7 µM. In outline:
as §1

A further test relates to PAD. Described as above. As to conditions: P. falciparum in erythrocytes, SYBR Green DNA, 72 h; series mostly up to 28.7 µM. Put shortly:
as §1

For another test, the system named is PC15. The test is described as above. To be noted: P. falciparum in erythrocytes, SYBR Green DNA, 72 h; series mostly up to 28.7 µM. In outline:
as §1

In the next test the test system is PC26. The description is as above. To be noted: P. falciparum in erythrocytes, SYBR Green DNA, 72 h; series mostly up to 28.7 µM. In outline:
as §1

The next test has as its system PC49. The test is described as above. As to conditions: P. falciparum in erythrocytes, SYBR Green DNA, 72 h; series mostly up to 28.7 µM. Put shortly: as §1
A further test concerns SC27B. The test is described as above. To be noted: P. falciparum in erythrocytes, SYBR Green DNA, 72 h; series mostly up to 28.7 µM. Put shortly:
as §1

For another test, the system named is TAB109. The description is as above. As to conditions: P. falciparum in erythrocytes, SYBR Green DNA, 72 h; series mostly up to 28.7 µM. In outline: as §1
The next test has as its system TAB113. Described as above. As to conditions: P. falciparum in erythrocytes, SYBR Green DNA, 72 h; series mostly up to 28.7 µM. In outline:
as §1

The subject of a further test is TAB165. The test is described as above. To be noted: P. falciparum in erythrocytes, SYBR Green DNA, 72 h; series mostly up to 28.7 µM. Put shortly: as §1
For the next test, the system named is W2. Described as above. To be noted: P. falciparum in erythrocytes, SYBR Green DNA, 72 h; series mostly up to 28.7 µM. In outline: as §1
For another test, the system named is KB-3-1. The test is described as follows: Cytotoxic Profiling of Annotated Libraries Using Quantitative High-Throughput Screening (AID 1296008). Further: potency means the concentration at half of the fitted maximal effect. On max response: on the % scale 0 is the no-effect control and ±100 the full control effect. To be noted: Five cell lines viability, CellTiter-Glo ATP luminescence, 48-72 h; max response: active compounds read low. In outline:
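Cells exposed to compounds for 48 or 72 hr at 37 degrees Celsius. Viability read as ATP-coupled luminescence with CellTiter-Glo after 10 min at room temperature.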
A general note: ATP-based viability assays read luminescence as a measure of living cells.

Results filed as inconclusive are left out. Unmarked numbers belong to inactive results. Calls of active or inactive are those of the source. The call rests on the fitted dose curve; in most records, active means well fitted inhibition curve with a large enough effect; inconclusive means small, poorly fitted or top-dose-only effect; inactive means flat fitted curve, though single readings scatter.
Further: nearly all actives have a fitted effect of over 60% in size.

With `CCN(CC)CCOc1ccc2nc(N(C)C)sc2c1`, the Potency result in the test on ICS, in the test with JCK, with N140, in the test with P93_24, in the test with P94_40 and in the test with PAD was “inactive” each time. Moreover, the Potency result in the test on PC15, in the test on PC26, with PC49, with SC27B, in the test with TAB109 and with TAB113 was “inactive” in each case. Further, the Potency result in the test on TAB165 and with W2 was “inactive” each time. The max response in the test on KB-3-1 is -23.9%.
Take `CCCCCCCCCCCCCCCCCC(=O)OCC(C)O` (stereo not given): the Potency entry in the test with ICS, with JCK, with N140, in the test on P93_24, with P94_40 and in the test on PAD was “inactive” throughout. Besides, the Potency entry with PC15, in the test with PC26, in the test with PC49, in the test on SC27B, with TAB109 and in the test on TAB113 was “inactive” in each case. Also, the Potency entry with TAB165 and in the test on W2 was “inactive” throughout. Further, in the test with KB-3-1, the max response is -14.3%.
For `O=C1c2ccccc2CN2C(=O)c3ccccc3CN12`, the Potency entry in the test on ICS, in the test on JCK, with N140, in the test on P93_24, in the test on P94_40 and in the test on PAD was “inactive” in each case. For the same compound, the Potency entry in the test with PC15, in the test with PC26, with PC49, with SC27B, with TAB109 and in the test on TAB113 was “inactive” each time. Besides, the Potency entry in the test on TAB165 and in the test on W2 was “inactive” throughout. Further, the max response in the test on KB-3-1 was 1.75%.
For the compound `O=C(O)/C=C/c1ccccc1`, the Potency result in the test on ICS, in the test with JCK, with N140, in the test on P93_24, in the test with P94_40 and in the test on PAD was “inactive” in each case. Also, the Potency entry in the test with PC15, with PC26, in the test with PC49, in the test with SC27B, with TAB109 and with TAB113 was “inactive” in each case. The Potency entry in the test on TAB165 and in the test with W2 was “inactive” in each case. Besides, the max response in the test on KB-3-1 was 5.56%.
Regarding `CC(/C=C/C=C(\C)C(=O)O[C@@H]1O[C@H](CO[C@@H]2O[C@H](CO)[C@@H](O)[C@H](O)[C@H]2O)[C@@H](O)[C@H](O)[C@H]1O)=C\C=C\C=C(C)\C=C\C=C(/C)C(=O)O[C@@H]1O[C@H](CO[C@@H]2O[C@H](CO)[C@@H](O)[C@H](O)[C@H]2O)[C@@H](O)[C@H](O)[C@H]1O`, the Potency result in the test with ICS, with JCK, in the test on N140, in the test with P93_24, in the test on P94_40 and in the test on PAD was “inactive” each time. The Potency result in the test on PC15, with PC26, with PC49, with SC27B, in the test on TAB109 and in the test with TAB113 was “inactive” in each case. Further, the Potency result in the test with TAB165 and in the test on W2 was “inactive” in each case. In addition, in the test with KB-3-1, the max response was 1.72%.
With `[O]=[Bi][O][Bi]=[O]`, the Potency entry in the test on ICS, in the test with JCK, with N140, in the test on P93_24, with P94_40 and in the test with PAD was “inactive” throughout. The Potency entry with PC15, in the test with PC26, in the test with PC49, in the test on SC27B, in the test on TAB109 and with TAB113 was “inactive” in each case. Besides, the Potency result in the test with TAB165 and in the test on W2 was “inactive” throughout. In addition, in the test with KB-3-1, the max response is -13.6%.
With `NCC(O)CC(=O)O` (stereo not given), the Potency entry with ICS, with JCK, in the test with N140, in the test with P93_24, in the test with P94_40 and in the test on PAD was “inactive” in each case. Moreover, the Potency entry in the test with PC15, in the test with PC26, in the test on PC49, with SC27B, in the test with TAB109 and in the test on TAB113 was “inactive” in each case. Besides, the Potency entry with TAB165 and in the test with W2 was “inactive” each time. For the same compound, the max response in the test on KB-3-1 was 3.49%.
Regarding `FC(F)(F)C(F)(F)C(F)(F)C(F)(F)C(F)(F)F`, the Potency result in the test with ICS, in the test on JCK, in the test with N140, with P93_24, in the test with P94_40 and with PAD was “inactive” each time. The Potency result with PC15, in the test on PC26, with PC49, with SC27B, with TAB109 and with TAB113 was “inactive” each time. Besides, the Potency result in the test with TAB165 and in the test with W2 was “inactive” each time. In addition, the max response with KB-3-1 is -12.9%.
`O=C(CCCCCCCCCCCCC1CCCC1)Nc1ccc(S(=O)(=O)c2ccc(NC(=O)CCCCCCCCCCCCC3CCCC3)cc2)cc1`: the Potency entry in the test with ICS, in the test with JCK, in the test with N140, with P93_24, with P94_40 and in the test on PAD was “inactive” throughout. In addition, the Potency entry in the test on PC15, in the test on PC26, with PC49, with SC27B, in the test on TAB109 and in the test on TAB113 was “inactive” each time. Also, the Potency result with TAB165 and with W2 was “inactive” each time. Moreover, the max response with KB-3-1 is 4.77%.
On to `O=C(/C=C/c1cccc(F)c1)NC1CC1`, for which the Potency result in the test with ICS, in the test on JCK, in the test with N140, with P93_24, with P94_40 and in the test with PAD was “inactive” in each case. For the same compound, the Potency result in the test on PC15, with PC26, with PC49, in the test with SC27B, with TAB109 and with TAB113 was “inactive” each time. Also, the Potency result with TAB165 and with W2 was “inactive” in each case. In the test with KB-3-1, the max response was -16.5%.
Consider `COc1cc(S(C)=O)ccc1-c1nc2ncccc2[nH]1` (stereo not given), for which the Potency result in the test with ICS, with JCK, in the test with N140, in the test with P93_24, in the test with P94_40 and with PAD was “inactive” throughout. In addition, the Potency result in the test with PC15, in the test on PC26, in the test on PC49, in the test on SC27B, in the test on TAB109 and in the test on TAB113 was “inactive” in each case. The Potency result in the test on TAB165 and in the test on W2 was “inactive” throughout. Besides, the max response in the test with KB-3-1 is 26.5%.
As for `Cc1cc(-c2ccc(N=Nc3ccc4c(S(=O)(=O)O)cc(S(=O)(=O)O)c(N)c4c3O)c(C)c2)ccc1N=Nc1ccc2c(S(=O)(=O)O)cc(S(=O)(=O)O)c(N)c2c1O`, the Potency entry in the test on ICS, in the test with JCK, with N140, in the test on P93_24, in the test on P94_40 and in the test on PAD was “inactive” throughout. For the same compound, the Potency result with PC15, with PC26, in the test on PC49, in the test on SC27B, with TAB109 and in the test on TAB113 was “inactive” each time. The Potency entry in the test on TAB165 and in the test with W2 was “inactive” in each case. Also, the Potency with KB-3-1 was 8.2 µM (active).
Turning to `CCCCCCCCCCCC(=O)OCC(O)CO` (stereo not given), the Potency entry in the test with ICS, in the test with JCK, with N140, with P93_24, in the test with P94_40 and in the test on PAD was “inactive” each time. Also, the Potency entry with PC15, with PC26, with PC49, in the test with SC27B, in the test on TAB109 and in the test on TAB113 was “inactive” throughout. Besides, the Potency entry with TAB165 and with W2 was “inactive” throughout. Besides, the max response in the test on KB-3-1 was 4.65%.
On to `OCC(O)CO`, for which the Potency entry with ICS, with JCK, with N140, in the test with P93_24, in the test with P94_40 and in the test on PAD was “inactive” throughout. The Potency result with PC15, with PC26, with PC49, with SC27B, in the test on TAB109 and in the test with TAB113 was “inactive” throughout. Moreover, the Potency result with TAB165 and in the test with W2 was “inactive” each time. Moreover, in the test with KB-3-1, the max response was 0.712%.
